# Reference: PubChem BioAssay (NCATS)
# A number with no mark means an inactive call. Records with an inconclusive call do not appear. A call without a number means that no potency is given here. Active and inactive are the calls of the source. Unless noted, calls come from the whole dose curve; as a rule, active = well fitted curve in the direction sought with a large enough effect; inconclusive = small, poorly fitted or top-dose-only effect, or another doubt; inactive = no such curve, though single readings can be large; an effect the other way counts as inactive or inconclusive.
# Legend:
# UISO = experiment: qHTS assay to identify novel small-molecules to repurpose for Merkel cell carcinoma treatment (AID 1296009); conditions: MCC and control cell lines, CellTiter-Glo viability, 72 h; series mostly up to 46 µM; note: nearly all actives have a fitted effect of over 60% in size; note: potency is the fitted concentration of half-maximal effect
# How it was run: (§1)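 Cells were incubated with compound for 72 hr at 37 degree celsius before CellTiter-Glo addition. Luminescence was normalized with no-cell wells as full cytotoxicity and DMSO as baseline.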
# C33A = experiment: Primary qHTS to identify gynecologic anti-cancer compounds using libraries of approved drugs and bioactive compounds (AID 1345084); conditions: Gynecologic cancer cell panel viability, ATPlite luminescence, 48 h; series mostly up to 57.5 µM; note: nearly all actives have a fitted effect of over 55% in size; note: potency is the fitted concentration of half-maximal effect
# How it was run: (§2)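 Five-point cytotoxicity, 48 h drug exposure at 37 C, 5% CO2, on cells seeded 16 h beforehand. ATP content read by ATPlite luminescence.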
# CAOV3 = experiment: as above; conditions: Gynecologic cancer cell panel viability, ATPlite luminescence, 48 h; series mostly up to 57.5 µM
# How it was run: as §2
# CASKI = experiment: as above; conditions: Gynecologic cancer cell panel viability, ATPlite luminescence, 48 h; series mostly up to 57.5 µM
# How it was run: as §2
# Es-2 = experiment: as above; conditions: Gynecologic cancer cell panel viability, ATPlite luminescence, 48 h; series mostly up to 57.5 µM
# How it was run: as §2
# HeLa = experiment: as above; conditions: Gynecologic cancer cell panel viability, ATPlite luminescence, 48 h; series mostly up to 57.5 µM
# How it was run: as §2
# Hek293T = experiment: as above; conditions: Gynecologic cancer cell panel viability, ATPlite luminescence, 48 h, control line for the selectivity index; series mostly up to 57.5 µM
# How it was run: as §2
# JEG-3 = experiment: as above; conditions: Gynecologic cancer cell panel viability, ATPlite luminescence, 48 h; series mostly up to 57.5 µM
# How it was run: as §2
# PA-1 = experiment: as above; conditions: Gynecologic cancer cell panel viability, ATPlite luminescence, 48 h; series mostly up to 57.5 µM
# How it was run: as §2
# Tov-21-G = experiment: as above; conditions: Gynecologic cancer cell panel viability, ATPlite luminescence, 48 h; series mostly up to 57.5 µM
# How it was run: as §2
# Tov112D = experiment: as above; conditions: Gynecologic cancer cell panel viability, ATPlite luminescence, 48 h; series mostly up to 57.5 µM
# How it was run: as §2
# [1] = Drug repurposing screens with cells derived from glioblastoma tumor samples (AID 1345199); conditions: GBM patient neurospheres viability, ATP luminescence, 48 h; note: nearly all actives have a fitted effect of over 40% in size; note: potency is the fitted concentration of half-maximal effect
# How it was run: (§3)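 Four patient lines of CD133+ GBM neurospheres were screened at several concentrations; hits were retested in those lines plus three slower-growing GBM lines, using 48-hour treatment and ATP-based viability.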
# astro = experiment: as above; conditions: viability, ATP luminescence, 48 h; series mostly up to 45.9 µM
# How it was run: as §3
# OV90 = experiment: Primary qHTS to identify gynecologic anti-cancer compounds using libraries of approved drugs and bioactive compounds (AID 1345084); conditions: Gynecologic cancer cell panel viability, ATPlite luminescence, 48 h; series mostly up to 57.5 µM; note: nearly all actives have a fitted effect of over 55% in size; note: potency is the fitted concentration of half-maximal effect
# How it was run: as §2
# [2] = biological target: Nuclear receptor subfamily 1 group I member 2 (Rattus norvegicus) (UniProt Q9R1A7); experiment: qHTS assay for small molecule activators of the rat pregnane X receptor (rPXR) signaling pathway (AID 651751; call rule not given here); conditions: rPXR reporter cells, luciferase (One-Glo), 24 h
# Nuclear receptor subfamily 1 group I member 2 (Rattus norvegicus), sequence (Q9R1A7 whole entry, looked up): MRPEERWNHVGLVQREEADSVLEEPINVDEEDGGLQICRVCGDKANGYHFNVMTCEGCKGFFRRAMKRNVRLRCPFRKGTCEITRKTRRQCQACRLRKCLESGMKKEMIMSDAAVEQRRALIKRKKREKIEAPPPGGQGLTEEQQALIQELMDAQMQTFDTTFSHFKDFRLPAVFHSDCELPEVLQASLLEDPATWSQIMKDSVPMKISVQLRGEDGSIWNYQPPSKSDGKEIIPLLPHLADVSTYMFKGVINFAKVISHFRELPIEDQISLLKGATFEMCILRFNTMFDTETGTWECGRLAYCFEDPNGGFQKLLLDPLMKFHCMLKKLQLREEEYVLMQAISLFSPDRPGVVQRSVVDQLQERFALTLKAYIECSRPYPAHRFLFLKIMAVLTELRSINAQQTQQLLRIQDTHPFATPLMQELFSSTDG
# SKOV3 = experiment: Primary qHTS to identify gynecologic anti-cancer compounds using libraries of approved drugs and bioactive compounds (AID 1345084); conditions: Gynecologic cancer cell panel viability, ATPlite luminescence, 48 h; series mostly up to 57.5 µM; note: nearly all actives have a fitted effect of over 55% in size; note: potency is the fitted concentration of half-maximal effect
# How it was run: as §2
# [3] = qHTS assay for small molecule activators of the human pregnane X receptor (PXR) signaling pathway (AID 720659; call rule not given here)
# WaGa = experiment: qHTS assay to identify novel small-molecules to repurpose for Merkel cell carcinoma treatment (AID 1296009); conditions: MCC and control cell lines, CellTiter-Glo viability, 72 h; series mostly up to 46 µM; note: nearly all actives have a fitted effect of over 60% in size; note: potency is the fitted concentration of half-maximal effect
# How it was run: as §1
# [4] = at 91.6 µM (top of the series), tumour line B
# [5] = at 91.6 µM (top of the series), tumour line D
# [6] = at 45.9 µM (top of the series), tumour line B
# [7] = at 45.9 µM (top of the series), tumour line D
smiles,measurement,setting,value
CC1N=C(N)OC1c1ccccc1 (centres undefined),Potency,UISO,inactive
same,Potency,C33A,inactive
same,Potency,CAOV3,inactive
same,Potency,CASKI,inactive
same,Potency,Es-2,inactive
same,Potency,HeLa,inactive
same,Potency,Hek293T,inactive
same,Potency,JEG-3,inactive
same,Potency,PA-1,inactive
same,Potency,Tov-21-G,inactive
same,Potency,Tov112D,inactive
same,"activity, negative = cell killing",[1]; [4],-8.97%
same,"activity, negative = cell killing",[1]; [5],-16.1%
same,Potency,[1]; tumour line A,50.1 µM (active)
same,Potency,astro,inactive
N#Cc1nn(-c2c(Cl)cc(C(F)(F)F)cc2Cl)c(N)c1S(=O)C(F)(F)F (centres undefined),Potency,C33A,inactive
same,Potency,CASKI,inactive
same,Potency,Es-2,inactive
same,Potency,HeLa,inactive
same,Potency,JEG-3,inactive
same,Potency,OV90,inactive
same,Potency,PA-1,inactive
same,Potency,Tov-21-G,inactive
same,Potency,Tov112D,inactive
same,"activity, negative = cell killing",[1]; [6],-25.5%
same,max response,[2],-15%
Clc1ccc(C(OCCN2CCCCC2)c2ccccc2)cc1 (centres undefined),Potency,C33A,inactive
same,Potency,CASKI,inactive
same,Potency,Es-2,inactive
same,Potency,HeLa,inactive
same,Potency,Hek293T,inactive
same,Potency,JEG-3,inactive
same,Potency,Tov-21-G,inactive
same,Potency,Tov112D,inactive
same,Potency,[1]; tumour line A,3.55 µM (active)
same,Potency,[1]; tumour line B,10 µM (active)
same,Potency,[1]; tumour line D,7.08 µM (active)
same,Potency,astro,inactive
CCC(=O)O[C@H]1CC[C@H]2[C@@H]3CCC4=CC(=O)CC[C@]4(C)[C@H]3CC[C@]12C,Potency,UISO,inactive
same,Potency,C33A,inactive
same,Potency,CASKI,inactive
same,Potency,Es-2,inactive
same,Potency,HeLa,3.55 µM (active)
same,Potency,Hek293T,inactive
same,Potency,JEG-3,inactive
same,Potency,PA-1,15.8 µM (active)
same,Potency,SKOV3,inactive
same,Potency,Tov-21-G,inactive
same,Potency,Tov112D,inactive
same,"activity, negative = cell killing","[1]; at 21.2 µM (top of the series), tumour line B",-4.44%
same,"activity, negative = cell killing","[1]; at 21.2 µM (top of the series), tumour line D",-24.6%
same,Potency,[1]; tumour line A,14.1 µM (active)
same,outcome,[3],inactive
NC1(c2ccccc2)CCCCC1,Potency,UISO,inactive
same,Potency,CAOV3,inactive
same,Potency,CASKI,inactive
same,Potency,Es-2,inactive
same,Potency,Hek293T,inactive
same,Potency,JEG-3,inactive
same,Potency,OV90,inactive
same,Potency,PA-1,inactive
same,Potency,Tov-21-G,inactive
same,"activity, negative = cell killing",[1]; [4],-7.4%
same,Potency,[1]; tumour line A,63.1 µM (active)
c1ccc2c(c1)Sc1ccccc1N2CC1CN2CCC1CC2 (centres undefined),Potency,UISO,26.6 µM (active)
same,Potency,Es-2,35.5 µM (active)
same,Potency,Hek293T,31.6 µM (active)
same,Potency,OV90,28.2 µM (active)
same,Potency,SKOV3,28.2 µM (active)
CCc1cc(OC)c(C[C@H](C)N)cc1OC,Potency,WaGa,inactive
same,Potency,C33A,inactive
same,Potency,CAOV3,inactive
same,Potency,CASKI,inactive
same,Potency,Es-2,inactive
same,Potency,HeLa,inactive
same,Potency,Hek293T,inactive
same,Potency,JEG-3,inactive
same,Potency,PA-1,inactive
same,Potency,SKOV3,inactive
same,Potency,Tov-21-G,inactive
same,Potency,Tov112D,inactive
same,"activity, negative = cell killing","[1]; at 108 µM (top of the series), tumour line B",-24.5%
same,"activity, negative = cell killing","[1]; at 108 µM (top of the series), tumour line D",-14.6%
same,Potency,[1]; tumour line A,31.6 µM (active)
CCOC(=O)C1(c2ccccc2)CCN(CCc2ccc(N)cc2)CC1,Potency,WaGa,inactive
same,Potency,C33A,inactive
same,Potency,CAOV3,inactive
same,Potency,CASKI,inactive
same,Potency,Es-2,inactive
same,Potency,HeLa,inactive
same,Potency,Hek293T,inactive
same,Potency,JEG-3,inactive
same,Potency,OV90,inactive
same,Potency,PA-1,inactive
same,Potency,SKOV3,inactive
same,Potency,Tov-21-G,inactive
same,Potency,Tov112D,inactive
C#C[C@]1(O)CC[C@H]2[C@@H]3CCC4=CC(=O)CCC4=C3C=C[C@@]21CC,Potency,C33A,inactive
same,Potency,CAOV3,inactive
same,Potency,CASKI,inactive
same,Potency,Es-2,inactive
same,Potency,HeLa,inactive
same,Potency,Hek293T,inactive
same,Potency,JEG-3,inactive
same,Potency,OV90,inactive
same,Potency,PA-1,inactive
same,Potency,SKOV3,inactive
same,Potency,Tov-21-G,inactive
same,Potency,Tov112D,inactive
same,"activity, negative = cell killing",[1]; [6],-22.9%
same,"activity, negative = cell killing",[1]; [7],-22%
same,Potency,[1]; tumour line A,10 µM (active)
C[C@]12Cc3nonc3C[C@@H]1CC[C@@H]1[C@@H]2CC[C@@]2(C)[C@H]1CC[C@]2(C)O,Potency,WaGa,18.8 µM (active)
same,Potency,C33A,inactive
same,Potency,CAOV3,inactive
same,Potency,CASKI,inactive
same,Potency,Es-2,inactive
same,Potency,HeLa,2.82 µM (active)
same,Potency,Hek293T,inactive
same,Potency,JEG-3,inactive
same,Potency,OV90,inactive
same,Potency,SKOV3,inactive
same,Potency,Tov-21-G,inactive
same,Potency,Tov112D,inactive
same,"activity, negative = cell killing",[1]; [6],-26.1%
same,Potency,[1]; tumour line A,12.6 µM (active)
Cc1cccc(Cc2cnc[nH]2)c1C,Potency,WaGa,inactive
same,Potency,C33A,inactive
same,Potency,CAOV3,inactive
same,Potency,CASKI,inactive
same,Potency,Es-2,inactive
same,Potency,HeLa,inactive
same,Potency,Hek293T,inactive
same,Potency,JEG-3,inactive
same,Potency,OV90,inactive
same,Potency,PA-1,inactive
same,Potency,SKOV3,inactive
same,Potency,Tov-21-G,inactive
same,Potency,Tov112D,inactive
same,"activity, negative = cell killing",[1]; [6],-15.8%
same,"activity, negative = cell killing",[1]; [7],-4.57%
same,Potency,[1]; tumour line A,35.5 µM (active)
same,Potency,astro,inactive
COc1ccc2c(C(=O)c3ccc(Cl)cc3)c(C)n(CC(=O)O)c2c1,Potency,UISO,26.6 µM (active)
same,Potency,C33A,inactive
same,Potency,CAOV3,inactive
same,Potency,CASKI,inactive
same,Potency,Hek293T,inactive
same,Potency,JEG-3,inactive
same,Potency,OV90,inactive
same,"activity, negative = cell killing",[1]; [6],-15.8%
same,"activity, negative = cell killing",[1]; [7],-19.1%
same,Potency,astro,inactive
CN1CCc2cc(Cl)c(O)cc2[C@H]2c3ccccc3CC[C@@H]21,Potency,UISO,inactive
same,Potency,C33A,inactive
same,Potency,CAOV3,inactive
same,Potency,CASKI,inactive
same,Potency,Es-2,inactive
same,Potency,HeLa,inactive
same,Potency,Hek293T,inactive
same,Potency,PA-1,inactive
same,Potency,SKOV3,inactive
same,Potency,Tov-21-G,inactive
same,Potency,Tov112D,inactive
same,"activity, negative = cell killing",[1]; [6],-22.7%
same,Potency,[1]; tumour line A,11.2 µM (active)
CC(C)=CCN1CC[C@@]2(C)c3cc(O)ccc3C[C@@H]1[C@@H]2C,Potency,UISO,inactive
same,Potency,C33A,inactive
same,Potency,CAOV3,inactive
same,Potency,CASKI,inactive
same,Potency,Es-2,28.2 µM (active)
same,Potency,HeLa,inactive
same,Potency,Hek293T,inactive
same,Potency,JEG-3,inactive
same,Potency,PA-1,inactive
same,Potency,SKOV3,inactive
same,Potency,Tov-21-G,inactive
same,Potency,Tov112D,inactive
same,"activity, negative = cell killing",[1]; [4],-12.8%
same,Potency,[1]; tumour line A,25.1 µM (active)
same,Potency,astro,inactive
CCCN(CCC)CCc1c[nH]c2ccccc12,Potency,WaGa,inactive
same,Potency,C33A,inactive
same,Potency,CAOV3,inactive
same,Potency,CASKI,inactive
same,Potency,Es-2,inactive
same,Potency,HeLa,inactive
same,Potency,Hek293T,inactive
same,Potency,JEG-3,inactive
same,Potency,Tov-21-G,inactive
same,Potency,Tov112D,inactive
same,"activity, negative = cell killing",[1]; [4],-11.3%
same,"activity, negative = cell killing",[1]; [5],-14%
same,Potency,[1]; tumour line A,25.1 µM (active)
